Several values for one entry are separate records, joined by “and”; a condition that tells them apart may be missing. Equal entries are not always repeated. Structures can show the parent of a compound that is named as a salt. Out of some 5,800 compounds screened, about 620 (11%) showed activity.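 How the source made its calls: active = score above a cut-off or among the top three wells of a plate; in these data no inactive exceeds 0.85.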 What follows is part of a selection rich in actives, with near analogues and random picks from the rest.
System: primary human hepatic stellate cells (donor 1)
Assay: scaled lipid accumulation score (0 = DMSO-like, 1 = nortriptyline-like); higher = stronger HSC inactivation (lipid re-accumulation), active = hit call of the paper
Conditions: 48 h
[1] = library stock concentration: 3.33 mM
[2] = library stock concentration: 10 mM
[3] = library stock concentration: 2 mM
[4] = library stock concentration: 400 uM
[5] = library stock concentration: 80 uM
[6] = library stock concentration: 1 mM

`O=C(Oc1cc(S(=O)(=O)c2ccccc2)ccc1[N+](=O)[O-])c1ccc(Cl)cc1` was tested, and the “scaled lipid accumulation score” value [1] was ≤ -0.009 (inactive) and the “scaled lipid accumulation score” value [2] was ≤ 0 (inactive).

With `S=C(NCc1ccc2c(c1)OCO2)N1CCN(c2ncnc3c2oc2ccccc23)CC1` [Amuvatinib  (MP-470) (2 mM)] the “scaled lipid accumulation score” value [3] was 0.074 (inactive).

With `S=C(NCc1ccc2c(c1)OCO2)N1CCN(c2ncnc3c2oc2ccccc23)CC1` [Amuvatinib (MP-470)] the “scaled lipid accumulation score” value [1] was 0.006 (inactive) and the “scaled lipid accumulation score” value [2] was ≤ 0 (inactive).

With `S=C(NCc1ccc2c(c1)OCO2)N1CCN(c2ncnc3c2oc2ccccc23)CC1` [Amuvatinib  (MP-470) (0.4 mM)] the “scaled lipid accumulation score” value [4] was 0.042 (inactive).

For `S=C(NCc1ccc2c(c1)OCO2)N1CCN(c2ncnc3c2oc2ccccc23)CC1`, the “scaled lipid accumulation score” value [5] was 0.069 (inactive), the “scaled lipid accumulation score” value [4] was ≤ -0.009 (inactive) and the “scaled lipid accumulation score” value [3] was 0.025 (inactive). For the same molecule, the “scaled lipid accumulation score” value [2] was 0.035 (inactive).

With `S=C(NCc1ccc2c(c1)OCO2)N1CCN(c2ncnc3c2oc2ccccc23)CC1` [Amuvatinib  (MP-470) (10 mM)] the “scaled lipid accumulation score” value [2] was 0.068 (inactive).

`O=C(O)[C@H]1NCCC[C@H]1C(=O)O` was tested, and the “scaled lipid accumulation score” value [2] was ≤ 0 (inactive).

With `C[S+]([O-])c1ccc(-c2nc(-c3ccc(F)cc3)c(-c3ccncc3)[nH]2)cc1` (stereo unspecified) the “scaled lipid accumulation score” value [5] was 0.004 (inactive), the “scaled lipid accumulation score” value [4] was ≤ -0.009 (inactive) and ≤ -0.005 (inactive) and the “scaled lipid accumulation score” value [6] was ≤ 0 (inactive). For the same molecule, the “scaled lipid accumulation score” value [3] was 0.017 (inactive) and ≤ -0.005 (inactive), the “scaled lipid accumulation score” value [1] was ≤ 0 (inactive) and the “scaled lipid accumulation score” value (library stock concentration: 13.2 mM) was ≤ -0.012 (inactive).

In the case of `CCCCCC=CC=CC(O)CCCCCCCC(=O)OCC(COC(=O)CCCCCCCC=CC=CC(O)CCCCC)OC(=O)CCCCCCCC=CC=CC(O)CCCCC` (stereo unspecified) [Hydroxy Linoleins], the “scaled lipid accumulation score” value [6] is reported as 0.061 (inactive).

`O=C(Nc1ccc(-c2ccnc(Nc3ccc(N4CCOCC4)cc3)n2)cc1)C1CCCN1` (stereo unspecified) was tested, and the “scaled lipid accumulation score” value [5] was ≤ 0 (inactive), the “scaled lipid accumulation score” value [4] was 0.007 (inactive) and the “scaled lipid accumulation score” value [3] was 0.036 (inactive). For the same molecule, the “scaled lipid accumulation score” value [1] was 0.063 (inactive) and the “scaled lipid accumulation score” value [2] was 0.662 (inactive).

With `N#CCNC(=O)c1ccc(-c2ccnc(Nc3ccc(N4CCOCC4)cc3)n2)cc1` [Momelotinib (CYT387) (10 mM)] the “scaled lipid accumulation score” value [2] was 0.945 (active).

For `N#CCNC(=O)c1ccc(-c2ccnc(Nc3ccc(N4CCOCC4)cc3)n2)cc1` [listing 1 of 2 here], the “scaled lipid accumulation score” value [1] was 1.05 (active) and the “scaled lipid accumulation score” value [2] was 0.922 (active).

With `N#CCNC(=O)c1ccc(-c2ccnc(Nc3ccc(N4CCOCC4)cc3)n2)cc1` [listing 2 of 2 here] the “scaled lipid accumulation score” value [5] was ≤ -0.009 (inactive), the “scaled lipid accumulation score” value [4] was 0.038 (inactive) and the “scaled lipid accumulation score” value [3] was ≤ -0.009 (inactive). The “scaled lipid accumulation score” value [2] was 0.768 (inactive).

With `N#CCNC(=O)c1ccc(-c2ccnc(Nc3ccc(N4CCOCC4)cc3)n2)cc1` [Momelotinib (CYT387) (2 mM)] the “scaled lipid accumulation score” value [3] was 0.858 (active).

For `N#CCNC(=O)c1ccc(-c2ccnc(Nc3ccc(N4CCOCC4)cc3)n2)cc1` [Momelotinib (CYT387) (0.4 mM)], the “scaled lipid accumulation score” value [4] was ≤ -0.005 (inactive).

For `O=C(Nc1ccc(-c2ccnc(Nc3ccc(N4CCOCC4)cc3)n2)cc1)[C@@H]1CCCN1`, the “scaled lipid accumulation score” value [2] was 1.06 (active).

With `c1ccc2c(Oc3nc(Nc4ccc(N5CCOCC5)cc4)c4ncn(C5CCCCC5)c4n3)cccc2c1` [Purmorphamine] the “scaled lipid accumulation score” value [6] was ≤ 0 (inactive), the “scaled lipid accumulation score” value [1] was ≤ 0 (inactive) and the “scaled lipid accumulation score” value [2] was 0.032 (inactive).

In the case of `CC1=C(/C=C/C(=C/C=C/C(C)=C/C(=O)O)c2ccc(C)cc2)C(C)(C)CCC1`, the “scaled lipid accumulation score” value [2] is reported as ≤ -0.001 (inactive).

For `CCCCCC=CCC=CCC=CCCCCCCC(=O)OC` [Dihomo-.gamma.-Linolenic Acid methyl ester], the “scaled lipid accumulation score” value [6] was 0.037 (inactive).

For `CC(C)CC(N)=O`, the “scaled lipid accumulation score” value [2] was 0.291 (inactive).

In the case of `CC(C)CC(N)=O` [Isovaleramide], the “scaled lipid accumulation score” value [1] is reported as ≤ 0 (inactive) and the “scaled lipid accumulation score” value [2] is reported as ≤ -0.001 (inactive).

In the case of `Cc1ncc2ccccc2c1C#N` [4-Cyano-3-methylisoquinoline], the “scaled lipid accumulation score” value [1] is reported as ≤ 0 (inactive).

`CC(=O)NC1[C@@H](O)OC(CO)[C@@H](O)[C@H]1O[C@H](C)C(=O)O` (stereo in doubt) [Muramic acid, N-acetyl] was tested, and the “scaled lipid accumulation score” value was ≤ 0 (inactive).

With `CCC(=O)Oc1ccc2c(c1)CC[C@@H]1[C@@H]2CC[C@]2(C)[C@@H](OC(=O)CC)CC[C@@H]12` the “scaled lipid accumulation score” value [2] was ≤ 0 (inactive).

In the case of `Brc1c(Br)c(Br)c2n[nH]nc2c1Br` [Casein Kinase II Inhibitor I], the “scaled lipid accumulation score” value [1] is reported as ≤ 0 (inactive).

For `CCCCOc1cc(C(=O)OCCN(CC)CC)ccc1N` [Benoxinate hydrochloride], the “scaled lipid accumulation score” value was 0.276 (inactive).

`CCCOc1ccc(C(=O)OCCN(CC)CC)cc1N` [Proparacaine HCl] was tested, and the “scaled lipid accumulation score” value [1] was ≤ 0 (inactive) and the “scaled lipid accumulation score” value [2] was ≤ 0 (inactive).

`CCCOc1ccc(C(=O)OCCN(CC)CC)cc1N` [Proparacaine hydrochloride] was tested, and the “scaled lipid accumulation score” value was ≤ 0 (inactive) and the “scaled lipid accumulation score” value (library stock concentration: 6 mM) was ≤ 0 (inactive).

With `CCCCOc1cc(C(=O)OCCN(CC)CC)ccc1N` [Oxybuprocaine HCl] the “scaled lipid accumulation score” value [1] was ≤ 0 (inactive) and the “scaled lipid accumulation score” value [2] was 0.338 (inactive).

With `CCN(CCCCOC(=O)c1ccc(OC)c(OC)c1)C(C)Cc1ccc(OC)cc1` (stereo unspecified) [Mebeverine hydrochloride] the “scaled lipid accumulation score” value was 0.362 (inactive) and the “scaled lipid accumulation score” value [2] was ≤ 0 (inactive).

With `CCCOc1ccc(C(=O)OCCN(CC)CC)cc1N` [Proxymetacaine] the “scaled lipid accumulation score” value [2] was 0.166 (inactive).

`CCN(CC)CCCCCCCCOC(=O)c1cc(OC)c(OC)c(OC)c1` was tested, and the “scaled lipid accumulation score” value (library stock concentration: 12.6 mM) was 1.02 (active).

With `CCN(CC)CCOC(=O)c1cc(Cl)c(N)cc1OC` [SDZ 205-557 hydrochloride] the “scaled lipid accumulation score” value [2] was 0.003 (inactive).

`CCN(CC)CCCCCCCCOC(=O)c1cc(OC)c(OC)c(OC)c1.Cl` [TMB-8 hydrochloride] was tested, and the “scaled lipid accumulation score” value [2] was 1.03 (active).

`CCN(CC)CCOC(=O)c1cc(Cl)c(N)cc1OC` [SDZ-205,557 hydrochloride] was tested, and the “scaled lipid accumulation score” value [2] was 0.051 (inactive).

For `COc1ccc2cc(C(C#N)OC(=O)CC3OC3c3ccccc3)ccc2c1` (stereo unspecified), the “scaled lipid accumulation score” value [6] was 0.017 (inactive).

`C[N+](C)(C)[C@@H](Cc1c[nH]c(=S)[nH]1)C(=O)[O-]` [Ergothioneine] was tested, and the “scaled lipid accumulation score” value (library stock concentration: 8.7 mM) was ≤ -0.006 (inactive).

For `CN(C)CCCCC(=O)Nc1ccc(NC(=S)NC(=O)c2ccc(C(C)(C)C)cc2)cc1` [Tenovin-6] [listing 1 of 2 here], the “scaled lipid accumulation score” value [1] was 1.18 (active).

`CN(C)CCCCC(=O)Nc1ccc(NC(=S)NC(=O)c2ccc(C(C)(C)C)cc2)cc1` [Tenovin-6] [listing 2 of 2 here] was tested, and the “scaled lipid accumulation score” value [6] was 0.143 (inactive) and the “scaled lipid accumulation score” value [2] was 0.405 (inactive).

`CC(=O)Nc1ccc(NC(=S)NC(=O)c2ccc(C(C)(C)C)cc2)cc1` [Tenovin-1] was tested, and the “scaled lipid accumulation score” value [6] was ≤ 0 (inactive).

Reference: the supplement of paper PMC9135407
